Among all 69,000 compounds or so, about 1,000 (1.4%) showed an effect of 50% or more. Only a selection was taken, and strong results are over-represented in it overall.
System: Leishmania donovani
Assay: Leishmania intramacrophage assay
Type: functional, organism-based
Set-up: scale not given: in the data most compounds retested in dose-response had high values

CN1CCN(c2ccc(Cl)cc2NC(=O)c2ccco2)CC1
Percent Effect (30.3 µM, […]): 18.57%

CN1CCN(c2ccc(Br)cc2NC(=O)c2ccco2)CC1
Percent Effect (30.3 µM, […]): 53.58%

CN1CCN(c2ccccc2NC(=O)c2ccco2)CC1
Percent Effect (30.3 µM, […]): 13.32%

Cc1ccc(C(=O)O)cc1-c1cccc2c1CCNC2
Percent Effect (30.3 µM, […]): 17.04%

O=C(c1ccnnc1)N1C[C@H](OCC2CC2)[C@H]2COC[C@H]21
Percent Effect (30.3 µM, […]): 15.2%

CCOc1ccc(Cl)c(C(=O)NC(C(N)=O)c2ccccc2)n1 (centres undefined)
Percent Effect (30.3 µM, […]): 28.97%

Cc1cccc(CN2C(=O)CC[C@@H]3[C@H]2CCN3Cc2ccc(C)s2)n1.O=C(O)C(F)(F)F.O=C(O)C(F)(F)F
Percent Effect (30 µM, 30.03 µM): 7.01%

Cc1ccc(-n2ncc3c2CCCC3N)cc1C (centres undefined)
Percent Effect (30.3 µM, […]): 72.93%

Cc1ccc(-n2ncc(C(=O)N(C)C3CCN(C)CC3)c2N)cc1C
Percent Effect (30.3 µM, […]): 14.5%

CN(C)S(=O)(=O)NC1CCCc2c1cnn2-c1ccc(C(C)(C)C)cc1 (centres undefined)
Percent Effect (30.3 µM, […]): 27.24%

Cc1cc(C)cc(-n2ncc3c2CCCC3N)c1 (centres undefined)
Percent Effect (30.3 µM, […]): 79.9%

CC(C)(C)c1ccc(-n2ncc3c2CCCC3N)cc1 (centres undefined)
Percent Effect (30.3 µM, […]): 27.02%

NC1CCCc2c1cnn2-c1cc(F)cc(F)c1 (centres undefined)
Percent Effect (30.3 µM, […]): -4.914%

O=C(O)C(F)(F)F.c1cnc(NCc2nnn3c2CN(Cc2ccsc2)CCC3)nc1
Percent Effect (30.3 µM, […]): -35.49%

Cc1ccc(OCCNc2cccc(C(=O)N3CCOCC3)c2)cc1
Percent Effect (30.3 µM, […]): 19.35%

CC(=O)NCc1cccc(-n2ccnc2-c2cccc(C(=O)O)c2)c1
Percent Effect (30.3 µM, […]): -4.637%

CC(C)C(NC(=O)c1ccccc1F)C(=O)Nc1cnn(C)c1 (centres undefined)
Percent Effect (30.3 µM, […]): 14.78%

Cc1ccc(-c2cc(C(=O)NCCN3CCCS3(=O)=O)[nH]n2)cc1
Percent Effect (30 µM): -10.89%

CC(C)c1nc(C2CCCN(C(=O)CCCn3ccnc3)C2)no1 (centres undefined)
Percent Effect (30 µM): 30.47%

NC(=O)C1CCCN1C1CCN(C(=O)c2ccc3c(c2)OCO3)CC1 (centres undefined)
Percent Effect (30.3 µM, […]): 5.65%

COc1ccc(NCc2nc(=O)n(CCC(C)C)[nH]2)cc1
Percent Effect (30 µM, 30.03 µM): 11.21%

O=C(Cc1cccc(F)c1)NCCNCc1ccc2c(c1)CCO2
Percent Effect (30 µM, 30.03 µM): 29.87%

O=c1[nH]c2nc(NCC3CCCO3)ncc2c(=O)n1-c1cccc(F)c1 (centres undefined)
Percent Effect (30.3 µM, […]): 20.13%

O=c1[nH]c2nc(NC3CC3)ncc2c(=O)n1-c1ccc(F)cc1
Percent Effect (30.3 µM, […]): 24.05%

O=c1[nH]c2nc(NCC3CCCO3)ncc2c(=O)n1-c1ccc(F)cc1 (centres undefined)
Percent Effect (30.3 µM, […]): 51.53%

O=C(c1cc(C2CCCCN2CCO)n[nH]1)N1CCOCC1.O=CO (centres undefined)
Percent Effect (30.3 µM, […]): -5.533%

CN[C@@H](C)C(=O)N(Cc1cccc(C)c1)Cc1ccccc1OC
Percent Effect (30.3 µM, […]): 82.29%

COc1ccccc1CN(Cc1cccc(C)c1)C(=O)[C@@H](N)CC(=O)O
Percent Effect (30.3 µM, […]): 13.42%

COCC(=O)N(Cc1cccc(C)c1)Cc1ccccc1OC
Percent Effect (30.3 µM, […]): 40.9%
